# Screening data (PubChem BioAssay)
# SMN2 splice enh: qHTS Assay for Enhancers of SMN2 Splice Variant Expression; HEK293 SMN2-luciferase splicing reporter, luminescence, 30-36 h; Potency, µM (doses to about 46.1 µM), for the others: at the top dose activity change, positive = activation, actives largely listed as activators; 2.8% of 210,000 active; further: % of control where 0% means no effect; nearly all actives have a fitted effect of over 55% in size
#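 HEK293 cells carry an SMN2 minigene-luciferase reporter in which exon 7 inclusion puts luciferase in frame. Cells were seeded at 2000 cells/well, attached for 10-12 hours, then exposed to compounds for 30-36 hours at 37C before ONE-Glo luminescence.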
# ELG1 genotox: qHTS screen for small molecules that induce genotoxicity in human embryonic kidney (HEK293T) cells expressing luciferase-tagged ELG1; HEK293T ELG1-luciferase reporter, luminescence, 16 h; Potency, µM (top dose mostly 46 µM), for inactives: at the top dose activity change, positive = activation, most hits filed as activators; 1.3% of 330,000 active; further: % of control where 0% means no effect; nearly all actives have a fitted effect of over 60% in size
#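 Quantitative HTS format in 1536-well plates. HEK293T ELG1-luciferase reporter cells receive test compound and are incubated 16 hr at 37 °C, 5% CO2; ONE-Glo added, 30 min room temperature, then luminescence read.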
# FLuc modulator: qHTS profiling assay for firefly luciferase inhibitor/activator using purifed enzyme and Km concentrations of substrates (counterscreen for miR-21 project) | Luciferin 4-monooxygenase (Photinus pyralis), P08659 | purified FLuc, Km substrates, luminescence inhibition | Potency, µM (series often up to 57.5 µM), for the others: at the highest dose activity change, negative = inhibition, actives largely listed as inhibitors | 6.9% of 360,000 active;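 further: plate controls were vehicle for no effect and reference inhibitor for full effect; nearly all actives have a fitted effect of over 55% in size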
# Target sequence (P08659 whole entry, looked up): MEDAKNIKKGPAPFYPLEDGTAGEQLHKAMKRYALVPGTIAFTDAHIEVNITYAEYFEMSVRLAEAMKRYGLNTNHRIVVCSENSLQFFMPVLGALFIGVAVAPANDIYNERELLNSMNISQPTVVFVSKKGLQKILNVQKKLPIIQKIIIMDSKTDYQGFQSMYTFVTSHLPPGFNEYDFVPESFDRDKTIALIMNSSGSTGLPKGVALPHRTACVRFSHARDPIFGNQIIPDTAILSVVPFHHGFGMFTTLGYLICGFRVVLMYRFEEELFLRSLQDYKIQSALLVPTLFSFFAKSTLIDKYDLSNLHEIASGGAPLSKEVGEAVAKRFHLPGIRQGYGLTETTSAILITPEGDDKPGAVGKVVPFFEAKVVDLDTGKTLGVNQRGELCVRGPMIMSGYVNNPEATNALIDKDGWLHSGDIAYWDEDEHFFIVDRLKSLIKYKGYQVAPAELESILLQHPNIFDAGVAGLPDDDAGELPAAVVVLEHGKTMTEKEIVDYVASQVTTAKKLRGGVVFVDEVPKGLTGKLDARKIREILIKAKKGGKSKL
#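 Purified P. pyralis luciferase (10nM final) with 10uM D-luciferin and 10uM ATP (Km levels) in 50mM Tris acetate pH 7.5, 10mM Mg acetate, 0.01% Tween-20, 0.05% BSA; qHTS 6-point titration, ~60 µM downward; luminescence read.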
# NPC1 prom act: qHTS Assay for NPC1 Promoter Activators. Huh7 NPC1 promoter luciferase reporter, 24 h. Potency, µM (series often up to 9.22 µM), for the others: at the top dose activation, actives largely listed as activators. 2.4% of 320,000 active; further: % of control where 0% means no effect; nearly all actives have a fitted effect of over 60% in size
#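 Cells: Huh7 expressing luciferase under the NPC1 promoter, 1500/well. Seeded 2 h, compound added, incubated 24 h at 37 °C. Luciferase reagent, 10 min ambient, then luminescence.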
# Rab9 promoter act: qHTS Assay for Rab9 Promoter Activators; Huh7 Rab9 promoter-luciferase reporter, luminescence, 24 h; Potency, µM (titrated, usually from 9.22 µM), for the others: at the top dose activation, negative = inhibition, hits mostly activators; 2.8% of 320,000 active; further: % of control where 0% means no effect; nearly all actives have a fitted effect of over 60% in size
#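 Cells were plated at 1500 per well in reduced-serum medium with 10% FBS and left 2 h. Compound in DMSO was then added for 24 h at 37 °C. Reporter signal was read by luminescence after 10 min with luciferase detection reagent.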
# Active calls of the source: *; ? = inconclusive; · = no result shown; [ ] = remark or other dose. This is a sample that favours compounds with a hit; in the whole collection about 7.4% have one here. The call rests on the fitted dose curve; in most records, active means well fitted curve in the direction sought with a large enough effect; inconclusive means small, poorly fitted or top-dose-only effect, or another doubt; inactive means no such curve, though single readings can be large; an effect the other way counts as inactive or inconclusive. Potency means the concentration at half of the fitted maximal effect.
SMILES,SMN2 splice enh,ELG1 genotox,FLuc modulator,NPC1 prom act,Rab9 promoter act
COc1cc2nc(Nc3ccc(C)c(Cl)c3)nc(N)c2cc1OC,·,2%,21µM*,-4%,-4%
COc1ccc(CCNCc2c(C(=O)O)c(C)n(Cc3ccccc3C)c2C)c(OC)c1,0%,·,-3%,·,·
O=C(Nc1ccccc1F)c1nc(SCc2ccccc2F)ncc1Cl,2%,·,4%,·,·
C/C=C(\C)[C@H](O)C[Si](C)(C)c1ccccc1,1%,·,·,·,·
Cc1cc(C)cc(NC(=O)c2ccc(CSc3nnnn3C)cc2)c1,-11%,0%,13µM*,9%,19%
COc1ccc(OC)c2nc(-c3ccc4c(c3)OCO4)ccc12,·,4.6µM*,1.9µM*,1.4µM*,1.4µM*
COc1ccccc1CNC(=O)CN1C(=O)CCn2nc(-c3ccccc3)cc21,·,·,-8%,·,·
c1ccc2[nH]c(NCc3ccc4c(c3)OCO4)nc2c1,·,?,3.4µM*,?,?
COc1ccc(CCNC(=O)c2cnn(-c3ccc(F)cc3)c2C2CCN(C(=O)OC(C)(C)C)CC2)cc1OC,·,·,-2%,·,·
O=C(NC1CC1)c1ccc2c(Cl)c3c(nc2c1)CCCC3,-19%,0%,13µM*,0%,-5%
COc1ccc(OC)c(-c2csc(NC(=O)c3ccc4c(c3)OCO4)n2)c1,?,-3%,4.8µM*,17%,4%
O=C(N/N=C/c1ccc(Sc2ccccn2)o1)c1cc2ccccc2cc1O,?,13%,15µM*,-3%,0%
c1cncc(-c2cc(-c3cc(-c4cccnc4)n[nH]3)[nH]n2)c1,7%[9.22 µM],·,·,·,·
COc1ccc(OC)c(-c2noc(CSc3nnc(-c4ccccc4)n3-c3ccccc3)n2)c1,1%,·,-5%,·,·
O=C(c1ccc2c(c1)N(Cc1ccccc1)C(=O)c1ccccc1S2(=O)=O)N1CCOCC1,16%,·,3%,·,·
Cc1ccc(SCC(=O)Nc2cccc(NC(=O)c3ccco3)c2)cc1,-15%,-3%,19µM*,-1%,4%
COC(=O)Cc1c(C)nc2nc(-c3ccccc3)[nH]n2c1=O,24%,7%,17µM*,8%,2%
CCOc1ccc(NC(=O)Nc2ccc(NC(C)=O)cc2)cc1,-15%,12%,-2%,0%,0%
COc1ccccc1NC(=O)CC(=O)c1ccccc1,·,3%,?,12%,13%
CN(C)c1ccc(Nc2nc(N)c3ccccc3n2)cc1,·,?,0.19µM*,?,0.1µM*
COC(=O)c1ccc(CSc2nc(-c3ccccc3)cs2)o1,2%,12%,8.5µM*,12%,12%
O=C(Cn1cc(SCc2ccccc2Cl)c2ccccc21)N1CCOCC1,18µM*,13%,12µM*,?,?
COc1cc(NC(=O)c2nccnc2N)cc(C(=O)Nc2cccc(C(F)(F)F)c2)c1,·,6%,11µM*,-3%,-6%
COc1ccc(C)cc1NC(=O)c1nnn(-c2c(C)cccc2C)c1C,·,·,0%,·,·
O=C(Nc1ccc2c(c1)C(=O)NC2=O)c1ccc2ncsc2c1,11µM*,?,?,?,?
SMILES,SMN2 splice enh,ELG1 genotox,FLuc modulator,NPC1 prom act,Rab9 promoter act
CC(C)c1ccc(NC(=O)C2CCCN(S(=O)(=O)c3cccc4cccnc34)C2)cc1 (stereo not given),-21%,·,2%,·,·
COc1ccc(-c2nnc(NC(=O)Cc3ccccc3)o2)cc1,·,-1%[9.26 µM],-9%,-3%,7%
CCOc1cc(C(=O)Nc2ccc(-c3nc4ccccc4s3)cc2Cl)cc(OCC)c1OCC,·,·,13µM*,·,·
O=C(O)[C@H](CCc1ccccc1)N1C(=O)c2ccccc2C1=O,3%[9.22 µM],·,·,·,·
CCC/C=C(\CCC)C(NS(=O)(=O)c1cccs1)c1ccc(C(=O)OC)cc1 (stereo not given),-12%,·,·,·,·
Cc1cc(O)c(/C=N/Nc2cccc(Cl)c2)c(=O)o1,-24%,10%,15µM*,19%,1%
CC(C)(C)c1ccc(OCC(=O)Nc2c(C(=O)c3ccc(F)cc3)oc3ccccc23)cc1,-1%,·,0%,·,·
Cc1ccccc1-c1nc2cc(Cl)ccc2o1,·,?,2.1µM*,?,?
FC(F)(F)c1cnc(-c2cnc(-c3ccncc3)nc2)c(Cl)c1,24%,2%,?,?,3.2µM*
CC(=O)CSc1cc(C)nc2c(-c3ccccc3)c(C)nn12,·,5%,-1%,-2%,-8%
CCn1c(=O)c2cc(C(=O)NCCc3ccc(OC)c(OC)c3)sc2c2ccccc21,0%,·,-8%,·,·
O=c1c2ccccc2nc(N/N=C/c2ccc(O)cc2)n1O,13%,-1%,2.4µM*,0%,0%
CN1N=C2c3ccccc3CCC2C1c1ccc(Cl)cc1 (stereo not given),·,?,11µM*,?,?
CC(Oc1ccc(F)cc1)C(=O)Nc1cc(-c2ccc(F)c(F)c2)no1 (stereo not given),·,·,1%,·,·
CCOc1ccc(NC(=O)Nc2nc3ccc(S(C)(=O)=O)cc3s2)cc1,·,6%,-9%,2%,1%
CCCCCCCCCCCCC/C=C/[C@@H](O)[C@H](CO)NCCCCCCCC,-2%,·,·,·,·
O=C(Nc1ccc(-c2nc3ccc(NC(=O)c4cccs4)cc3[nH]2)cc1)c1cccs1,10µM*,13µM*,-11%,-5%,-13%
CCC(CC)c1nnc(NC(=O)C2COc3ccccc3O2)s1 (stereo not given),?,?,7.6µM*,1.6µM*,1.3µM*
C/C(=N\Nc1cccc2cccnc12)c1ccc(N)cc1,11µM*,?,4.3µM*,2.8µM*,2.2µM*
CC(C)N=C1NN=C(c2ccc(F)cc2)CS1,14µM*,1%,9.5µM*,0.56µM*,0.5µM*
CCN(C(=O)COC(=O)CNC(=O)c1sc2ccccc2c1Cl)C1CCCCC1,·,2%,12µM*,-4%,3%
CCOC(=O)c1sc(NC(=O)c2ccc(Br)o2)cc1C,11µM*,2.3µM*,3.4µM*,4µM*,1.6µM*
OC[C@H]1O[C@@H](Oc2cc(O)cc(/C=C/c3ccc(O)cc3)c2)[C@H](O)[C@@H](O)[C@@H]1O,·,·,19µM*,4%,3%
CC1=NN(C(N)=S)C(=O)C1N=Nc1ccc(Cl)cc1Cl (stereo not given),·,?,24µM*,3.2µM*,4.5µM*
CC(=O)Nc1ccccc1C(=O)C(=O)Nc1cccc(Br)c1,29%,6%,-4%,?,2.5µM*
CC(C)c1nn2c(=O)cc(COC(=O)c3cccc(NC(=O)COc4ccc(F)cc4)c3)nc2s1,·,·,0%,·,·
